Compound activity (PubChem BioAssay)
Compounds with a hit are over-represented: about 4.8% of the library has one in this group of screens.
USP1-UAF1 inh = inhibitors of human USP1/UAF1 deubiquitinase; recombinant USP1/UAF1, Ub-Rhodamine cleavage fluorescence; O94782; Potency, µM (series often up to 57.1 µM), for the others: at the highest dose activity change, negative = inhibition, most hits filed as inhibitors; hit rate 0.23% among 390,000; note: potency is the fitted concentration of half-maximal effect; % is set by controls: 0 for no effect and ±100 for the full control effect; nearly all actives have a fitted effect of over 60% in size
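High-throughput fluorogenic screen: 1nM USP1/UAF1 complex, Ub-Rho substrate 150nM final, 50mM HEPES pH 7.8 with 0.5mM EDTA, 0.1 mg/ml BSA, 1mM TCEP and 0.01% Tween-20.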
USP2a block = inhibitors of human ubiquitin-specific protease USP2a; O75604; USP2 core, Ub-CHOP2 coupled fluorogenic reporter, 485/531; Potency, µM (doses to about 38.3 µM), inactives show at the highest dose activity change, negative = inhibition, hits mostly inhibitors; hit rate 0.01% among 330,000; AID 463254;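 note: potency is the fitted concentration of half-maximal effect; plate controls were DMSO wells for no effect and full inhibition by NEM control for full effect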
Target sequence (O75604 whole entry, looked up): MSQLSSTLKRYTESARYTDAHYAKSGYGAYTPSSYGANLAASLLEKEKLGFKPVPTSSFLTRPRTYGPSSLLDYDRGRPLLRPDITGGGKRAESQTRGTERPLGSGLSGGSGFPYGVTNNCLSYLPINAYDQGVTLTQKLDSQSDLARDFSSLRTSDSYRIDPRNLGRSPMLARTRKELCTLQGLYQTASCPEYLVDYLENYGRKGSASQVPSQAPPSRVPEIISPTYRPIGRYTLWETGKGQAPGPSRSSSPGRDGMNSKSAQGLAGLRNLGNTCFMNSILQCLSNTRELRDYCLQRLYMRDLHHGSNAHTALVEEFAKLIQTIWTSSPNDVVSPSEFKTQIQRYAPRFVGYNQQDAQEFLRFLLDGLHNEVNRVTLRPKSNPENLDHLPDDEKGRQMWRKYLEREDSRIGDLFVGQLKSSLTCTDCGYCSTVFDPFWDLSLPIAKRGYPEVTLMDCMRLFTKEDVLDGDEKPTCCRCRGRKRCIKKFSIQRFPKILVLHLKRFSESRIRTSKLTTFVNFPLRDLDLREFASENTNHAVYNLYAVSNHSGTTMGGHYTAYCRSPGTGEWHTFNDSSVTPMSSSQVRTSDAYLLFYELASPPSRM
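USP2 core (10nM final) preincubated 30min RT with compound in 20mM Tris-HCl pH 8.0, 2mM CaCl2, 2mM beta-mercaptoethanol, 0.05% CHAPS; 25nM Ub-CHOP2 plus 25nM reporter substrate added, fluorescence (Ex485/Em531) read after 60min.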
ATXN2 expr inh = reduces ATXN2 reporter expression in HEK-293 cells; HEK-293 ATXN2-luciferase reporter, luminescence, 24 h; Potency, µM (top dose mostly 57 µM), inactives show at the top dose activity change, negative = inhibition, most hits filed as inhibitors; hit rate 0.72% among 360,000; AID 1745845; note: potency is the fitted concentration of half-maximal effect; % is set by controls: 0 for no effect and ±100 for the full control effect; nearly all actives have a fitted effect of over 55% in size
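ATXN2-luciferase reporter cells (luciferase flanked by upstream and downstream ATXN2 gene portions) were treated 24 h at 37 °C with compounds at up to 57 uM. SteadyGlo luminescence gave expression; GF-AFC fluorescence gave viability.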
IL-1B inflam inh = blocks inflammasome-driven IL-1 beta release | THP-1 LPS/ATP IL-1B secretion, AlphaLISA, 16 h; stronger effect = lower value | activity change, % at 57.5 µM | hit rate 4.7% among 360,000 | AID 743279; in the data active = activity change below about -50%; inconclusive = mostly about -30% to -49%; note: % is set by controls: 0 for no effect and ±100 for the full control effect
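Secreted IL-1B measured by AlphaLISA bead assay after 16 h compound exposure of THP-1 cells; compounds (final up to 57.5 uM) added 1 h before LPS (250 ng/mL) and ATP (1.25 mM) stimulation; lower signal means less secretion.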
ATXN viability = reduces viability in counter-screen for ATXN expression inhibitors; S2 cells (HEK-293 line with an ATXN2-luciferase reporter) viability, CellTiter-Fluor protease fluorescence, 24 h; Potency, µM (highest dose often 56.7 µM), usual class: cytotoxic; hit rate 0.49% among 400,000; AID 651635; note: potency is the fitted concentration of half-maximal effect; nearly all actives have a fitted effect of over 40% in size
The depositor's hits bear a star; i = inactive; ? = inconclusive; . = no result shown. Unless noted, calls come from the whole dose curve; as a rule, active = well fitted curve in the direction sought with a large enough effect; inconclusive = small, poorly fitted or top-dose-only effect, or another doubt; inactive = no such curve, though single readings can be large; an effect the other way counts as inactive or inconclusive.

SMILES	USP1-UAF1 inh	USP2a block	ATXN2 expr inh	IL-1B inflam inh	ATXN viability
COc1ccc(C(=O)NNC(=O)CSc2nc(C(C)C)nc3ccccc23)cc1	?	0%	5%	-93*	i
CC(C)CC(C(=O)O)N1C(=O)C2C3C=CC(C2C1=O)C1C(=O)N(C(CC(C)C)C(=O)O)C(=O)C31 (centres undefined)	-10%	2%	5%	-15	i
O=C(CSc1ncc(-c2ccccc2)[nH]1)Nc1cccc(Br)c1	-20%	.	-15%	.	i
c1ccc(COc2cccc(-c3cc4nc(NCCOc5ccccc5)ccn4n3)c2)cc1	.	.	5%	-30	i
CN1CCN(C(=O)/C=C/c2ccc([N+](=O)[O-])o2)CC1	-29%	12%	.	-58*	.
C=CCNc1nc(NCCOC)c2sc(-c3ccccc3)cc2n1	.	.	?	-113*	?
CN(CCOCCOc1ccc(Cl)cc1Br)Cc1ccccc1	-9%	-3%	-12%	-80*	i
COc1cc(OC)nc(Nc2nc(C(N)Cc3ccc(Cl)cc3)cs2)n1 (centres undefined)	.	.	32µM*	-89*	.
CC(C)CN(CC(C)C)c1nn[nH]n1	-41%	.	-4%	10	i
CC1(C)CC2CC(C)(CN2C(=O)c2cc(-c3ccc(O)cc3)on2)C1 (centres undefined)	-14%	-2%	-32%	-62*	?
CN1CCc2c(sc(NC(=O)c3cc(Cl)sc3Cl)c2C(N)=O)C1	-18%	-1%	-9%	-91*	i
COc1ccc2nc(/C=N/NC(=O)[C@H](CCSC)NC(=O)OC(C)(C)C)ccc2c1	-25%	0%	-16%	-11	?
C[C@@H]1CCCCO[C@H](CN(C)S(=O)(=O)c2ccc(F)cc2)[C@@H](C)CN([C@H](C)CO)C(=O)c2cc(NC(=O)Nc3ccc(C(F)(F)F)cc3)ccc2O1	-22%	.	11%	-16	i
Cc1[nH]c(C)c(C(=O)/C=C/c2ccc([N+](=O)[O-])cc2)c1C	-18%	1%	.	-97*	?
CC[C@H](C)[C@@H](CN[C@H](C)CNC)NCCC(c1ccccc1)c1ccccc1	-17%	-4%	?	0	32µM*
Cc1ccc(Sc2ccc(N3CCC(C(=O)Nc4ccc(Cl)cc4)CC3)nn2)cc1	-30%	.	-4%	.	i
Cc1cc(OCC(=O)Nc2ccncc2)cc(C)c1Br	-13%	-1%	-21%	-50*	i
CC1COC2(CCN(c3nc(=O)c4cc(C(F)(F)F)cc([N+](=O)[O-])c4s3)CC2)O1 (centres undefined)	.	.	68%	.	.
Cc1ccccc1NC(=O)c1sc2nc3c(c(-c4ccco4)c2c1N)CCC3	-20%	8%	3%	-69*	i
Cc1ccc2c(c1)CN(CCNC(=O)c1n[nH]c3c1CCCC3)CC(C)O2 (centres undefined)	.	.	.	.	i
CC(C)c1ccc(C(O)Cc2nc3ccccc3n2C)cc1 (centres undefined)	-18%	0%	51%	20	i
Clc1ccc2ccc3cccnc3c2n1	-6%	2%	.	-6	i
CNC(=O)c1ccccc1Sc1ccc2c(C=Cc3ccccn3)n[nH]c2c1	.	.	9%	.	.
Cc1nnnn1/C(=C\c1ccccc1)C(=O)OCC(=O)Nc1ccc(Cl)cc1F	-13%	0%	?	-111*	?
COc1ccccc1CN1CCCC(C(=O)N(C)Cc2ccccc2)C1 (centres undefined)	-15%	-2%	-26%	-1	?
SMILES	USP1-UAF1 inh	USP2a block	ATXN2 expr inh	IL-1B inflam inh	ATXN viability
Cc1ccc(S(=O)(=O)CCC(=O)NCCN2C(=O)S/C(=C/c3ccc(F)cc3)C2=O)cc1	-15%	5%	18%	-62*	?
Cc1cc(C)cc(NC(=O)N2CCC(CN3CCc4ccccc4C3)CC2)c1	-10%	.	.	.	.
CC(=O)c1c(C)[nH]c(C(=O)Nc2cccc(S(=O)(=O)N3CCCC3)c2)c1C	-12%	1%	39%	10	i
CCN(CC)S(=O)(=O)c1cc(C(=O)Nc2cc(C)on2)c(Cl)cc1Cl	-6%	-1%	-13%	-94*	i
CCC1CN(C(=O)NCc2ccc(C)cc2)c2cc(Cl)ccc2O1 (centres undefined)	-17%	-6%	6%	-26	i
N#Cc1nc(N2CCCC2)nc(N2CCCC2)n1	-13%	0%	-32%	-92*	i
